Screening data: PubChem BioAssay, The Scripps Research Institute Molecular Screening Center
Most compounds without a hit are left out; they make up all but 2.3% or so of the library.
M1 ag – activates human CHRM1 receptor; 360,000 tested, 0.33% active; activation, % at 3 µM; P11229; CHO-K1 hM1, Fluo-8 calcium fluorescence, agonist mode; 0% DMSO, 100% acetylcholine EC100;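 active = activation above the run's mean compound activation plus 3 SD, cut at about 16% in these data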;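 also: peak over basal fluorescence ratio within a 140 s kinetic read after compound addition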
Target sequence (P11229 whole entry, looked up): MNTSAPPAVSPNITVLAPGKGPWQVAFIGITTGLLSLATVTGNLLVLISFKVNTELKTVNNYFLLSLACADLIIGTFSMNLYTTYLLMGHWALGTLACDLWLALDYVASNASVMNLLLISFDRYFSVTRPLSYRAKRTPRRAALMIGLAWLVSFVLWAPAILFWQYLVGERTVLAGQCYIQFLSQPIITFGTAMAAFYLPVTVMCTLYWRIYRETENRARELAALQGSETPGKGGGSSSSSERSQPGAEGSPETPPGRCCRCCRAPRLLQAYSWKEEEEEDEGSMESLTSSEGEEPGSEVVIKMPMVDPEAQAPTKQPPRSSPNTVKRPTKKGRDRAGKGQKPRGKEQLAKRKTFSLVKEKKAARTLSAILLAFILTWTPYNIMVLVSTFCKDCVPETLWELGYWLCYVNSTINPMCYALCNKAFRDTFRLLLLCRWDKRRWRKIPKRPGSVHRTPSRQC
CHO-K1 Ca antag – nonselective inhibitor or artifact in parental CHO-K1 cells; ATP-induced calcium, Fluo-8 fluorescence; 360,000 tested, 0.6% active; AID 602250; inhibition, % at 3 µM;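 active = inhibition above a per-plate cutoff, the plate's mean sample inhibition plus 3 SD, cut at about 24% in these data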;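 also: 0% = DMSO plus EC80 ATP and 100% = DMSO alone without ATP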
M1 PAM parental – counter-screen for M1 PAMs: effect in parental CHO-K1 cells; AID 602247; ATP EC20, Fluo-8 calcium fluorescence; 0% at ATP EC20, 100% at ATP max; 360,000 tested, 0.02% active; activation, % at 3 µM;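 active = activation above the run cutoff, the mean activation of all test compounds plus 3 SD, cut at about 40% in these data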;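 also: peak over basal fluorescence ratio in a 140 s read after ATP addition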
CHO-K1 Ca ag – M1 agonist counterscreen hit in parental CHO-K1 cells. Fluo-8 calcium fluorescence; scaled to maximal ATP response, vehicle zero. activation, % at 3 µM. 360,000 tested, 0.48% active. AID 602248; in the data active = activation above about 15%;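 also: untransfected CHO-K1 host cells lacking M1 receptor as counterscreen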
M1 PAM – human CHRM1 positive allosteric modulation; AID 588819; CHO-K1 hM1, Fluo-8 calcium fluorescence, ACh EC20; 0% = ACh EC20, 100% = maximal ACh; P11229; activation, % at 3 µM; 360,000 tested, 0.088% active; in the data active = activation above about 19%, passing the limit was not always enough
M1 antag – blocks human M1 muscarinic receptor; P11229; CHO-K1 hM1, Fluo-8 calcium fluorescence, ACh EC80 antagonist; inhibition, % at 3 µM; 360,000 tested, 1.3% active; AID 588852;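 active = percent inhibition above its own plate's cutoff, namely the mean of that plate's compound wells plus 3 SD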;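 also: peak over basal fluorescence ratio during 140 s after agonist addition; 0% = ACh EC80 plus DMSO and 100% = DMSO alone without agonist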
* = called active by the depositor.

For O=S(=O)(Nc1nc2ccccc2nc1NCc1ccco1)c1ccccc1 the results were M1 ag -1, CHO-K1 Ca antag 25*, M1 PAM parental -6, CHO-K1 Ca ag 0, M1 PAM 4 and M1 antag -4.
Screening CCc1ccccc1NC(=O)COC(=O)C1CC(=O)N(c2ccc(F)cc2)C1 (centres undefined) returned M1 ag -3, CHO-K1 Ca antag 29*, M1 PAM parental -8, CHO-K1 Ca ag 0, M1 PAM -6 and M1 antag 12.
For O=C(CN1C2CCCC1CC(NC(=O)C1CCCCC1)C2)Nc1ccccc1 (centres undefined) the results were M1 ag -10, CHO-K1 Ca antag -12, M1 PAM parental 9, CHO-K1 Ca ag 1, M1 PAM 3 and M1 antag -7.
Screening Cc1ccccc1CNC(=O)C(=O)NCCC1CCCCN1S(=O)(=O)c1ccccc1 (centres undefined) returned M1 ag -2, CHO-K1 Ca antag 1, M1 PAM parental 3, CHO-K1 Ca ag 2, M1 PAM 3 and M1 antag -1.
Screening CC1(c2ccc(OC(F)F)cc2)NC(=O)N(CC(=O)NC2CCCCC2)C1=O (centres undefined) returned M1 ag 10, CHO-K1 Ca antag -19, M1 PAM parental 18, CHO-K1 Ca ag 3, M1 PAM 5 and M1 antag -12.
Cn1c(=Nc2ccc(N3CCOCC3)cc2)ccc2ccccc21 was read as M1 ag -6, CHO-K1 Ca antag 0, M1 PAM parental -4, CHO-K1 Ca ag 0, M1 PAM -13 and M1 antag 48*.
Screening Cc1cc(C)cc(CN2CCC(Oc3ccc(C(=O)N4CCCC4)cc3)CC2)c1 returned M1 ag -4, CHO-K1 Ca antag -24, M1 PAM parental 9, CHO-K1 Ca ag 2, M1 PAM -9 and M1 antag 9.
`CCCN1C=CC(=CC=C(C#N)C#N)C=C1` gave M1 ag 10, CHO-K1 Ca antag 24*, M1 PAM parental -22, CHO-K1 Ca ag 15, M1 PAM -1 and M1 antag 11.
`CCN(CC)CCCn1c2c(c(SCC(=O)Nc3cc(OC)cc(OC)c3)nc1=O)CCC2` gave M1 ag -8, CHO-K1 Ca antag -1, M1 PAM parental -20, CHO-K1 Ca ag 3, M1 PAM -16 and M1 antag 29*.
`O=[N+]([O-])c1cc([N+](=O)[O-])c(Oc2cccc3ccccc23)cc1NN1CCCCC1` gave M1 ag 10, CHO-K1 Ca antag -16, M1 PAM parental 3, CHO-K1 Ca ag 0, M1 PAM 30* and M1 antag -9.
Screening C[N+]1(C)CCC(=C(c2ccccc2)c2ccccc2)CC1 returned M1 ag -7, CHO-K1 Ca antag -6, M1 PAM parental 15, CHO-K1 Ca ag 1, M1 PAM -25 and M1 antag 98*.
`Cc1ccccc1N1CCN(C2CCCN(C(=O)CCC(=O)N(C)C)C2)CC1` (centres undefined) gave M1 ag -6, CHO-K1 Ca antag 17, M1 PAM parental -18, CHO-K1 Ca ag 0, M1 PAM -2 and M1 antag 9.
`CC1C(=O)N(Cc2cn(Cc3ccco3)nn2)CCS(=O)(=O)N1Cc1ccc(-c2ccccc2)cc1` (centres undefined) gave M1 ag -2, CHO-K1 Ca antag -17, M1 PAM parental 15, CHO-K1 Ca ag 0, M1 PAM 11 and M1 antag -16.
Screening CCN(CC)CCC=C(c1cccs1)c1cccs1 returned M1 ag -6, CHO-K1 Ca antag -7, M1 PAM parental 2, CHO-K1 Ca ag 0, M1 PAM -28 and M1 antag 96*.
COc1ccc(S(=O)(=O)N2CCCCC2)cc1NC(=O)CN(C)C1CCCCC1 was read as M1 ag -7, CHO-K1 Ca antag -13, M1 PAM parental 20, CHO-K1 Ca ag 3, M1 PAM 8 and M1 antag -16.
`COc1ccc(-c2cc(C3CCN(Cc4ccc([N+](=O)[O-])cc4)CC3)[nH]n2)cc1` gave M1 ag -3, CHO-K1 Ca antag 15, M1 PAM parental -7, CHO-K1 Ca ag 2, M1 PAM 6 and M1 antag -4.
`CC1(C)C(=O)Nc2ccccc2N1C(=O)COC(=O)c1cc(S(C)(=O)=O)ccc1Cl` gave M1 ag -1, CHO-K1 Ca antag -13, M1 PAM parental -10, CHO-K1 Ca ag 2, M1 PAM 6 and M1 antag -5.
Screening Cc1cccc(C2N(c3ccc(F)cc3)C(=O)C3CCCN32)c1 (centres undefined) returned M1 ag -7, CHO-K1 Ca antag 31*, M1 PAM parental -13, CHO-K1 Ca ag 0, M1 PAM -3 and M1 antag -2.
CCN(CC)CCNC(=O)C1c2ccccc2Oc2ccccc21 was read as M1 ag -10, CHO-K1 Ca antag -11, M1 PAM parental 22, CHO-K1 Ca ag 2, M1 PAM -30 and M1 antag 93*.
Screening Clc1ccc(-c2nsc(N3CCOCC3)n2)c(Cl)c1 returned M1 ag -4, CHO-K1 Ca antag -10, M1 PAM parental 4, CHO-K1 Ca ag 2, M1 PAM 9 and M1 antag -7.
Screening O=C(CCS(=O)(=O)c1ccc(Cl)cc1)Nc1nc(-c2ccncc2)cs1 returned M1 ag 2, CHO-K1 Ca antag -5, M1 PAM parental -12, CHO-K1 Ca ag 7, M1 PAM -6 and M1 antag 0.
COc1ccc(OC)c(C(=O)c2ccc(C(=O)Nc3ccc4ccccc4c3)cc2)c1 was read as M1 ag -3, CHO-K1 Ca antag 27*, M1 PAM parental -16, CHO-K1 Ca ag 0, M1 PAM -5 and M1 antag -3.
CCOC(=O)C1CCCN(C(=O)c2ccc(-c3ccccc3Cl)o2)C1 (centres undefined) was read as M1 ag 5, CHO-K1 Ca antag -1, M1 PAM parental 12, CHO-K1 Ca ag 1, M1 PAM 2 and M1 antag -8.
For O=C(CN1CCN(Cc2ccc(Cl)cc2)C1=O)NCCCN1CCN(c2ccc(F)cc2)CC1 the results were M1 ag -3, CHO-K1 Ca antag -1, M1 PAM parental 6, CHO-K1 Ca ag 7, M1 PAM -8 and M1 antag 3.
For COc1ccc(Nc2nnc(Cc3ccncc3)c3ccccc23)c(OC)c1 the results were M1 ag 51*, CHO-K1 Ca antag -15, M1 PAM parental 2, CHO-K1 Ca ag 0, M1 PAM 3 and M1 antag 4.
Screening Cc1ccc(S(=O)(=O)CCC(=O)OCC(=O)c2c(N)n(CC(C)C)c(=O)n(C)c2=O)cc1 returned M1 ag 2, CHO-K1 Ca antag 4, M1 PAM parental -6, CHO-K1 Ca ag 18*, M1 PAM -12 and M1 antag 23.
